# PubChem BioAssay (NCATS)
# Inconclusive results are not listed. Activity calls are given as the source filed them. Calls come from the whole dose curve; as a rule, active = well fitted curve in the direction sought with a large enough effect; inconclusive = small, poorly fitted or top-dose-only effect, or another doubt; inactive = no such curve, though single readings can be large; an effect the other way counts as inactive or inconclusive.
# Target: Aldehyde dehydrogenase, mitochondrial (Homo sapiens) (UniProt P05091)
# Assay: qHTS for Inhibitors of the Aldehyde Dehydrogenase Family (ALDH2) Primary screen (AID 2061308); note: nearly all actives have a fitted effect of over 55% in size; note: potency is the fitted concentration of half-maximal effect;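 for activity change, negative = inhibition: plate controls were vehicle for no effect and reference inhibitor for full effect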
# Conditions: ALDH2 enzyme inhibition qHTS, 1536-well; series mostly up to 56 µM; activity change, negative = inhibition: at the top concentration
SMILES,"activity change, negative = inhibition",Potency
NC(=O)C1CCN(c2nc(-c3cccnc3)cs2)CC1,3.77% (inactive),
O=S(=O)(Nc1nc(CN2CCOCC2)nc2sc3c(c12)CCCC3)c1ccc2ccccc2c1,-1.03% (inactive),
O=C(OCC#CCSc1nnc(-c2cccc3ccccc23)o1)c1cnc[nH]1,-2.61% (inactive),
C=C1C(=O)O[C@@H]2/C=C(\C)CC/C=C(/C=O)[C@H](OC)[C@@H](OC(=O)C(C)C)[C@@H]12,-5.4% (inactive),
O=S1(=O)N=C(Oc2cccc(C(F)(F)F)c2)c2ccccc21,-7.08% (inactive),
CNC(=O)C1=C(C)NC(Nc2nc3ccccc3o2)=NC1c1nn(C)cc1Cl (stereo not given),-22.1% (inactive),
COc1ccc(-c2nc3ccccc3n2Cc2ccccc2)cc1COc1ccc(NC(C)=O)cc1,10.5% (inactive),
O=C(c1ccccc1O)N(Cc1cccs1)Cc1cccs1,8.93% (inactive),
Cc1cc(N[S+](=O)([O-])c2ccc(NC(=O)Cc3ccccc3Cl)cc2)no1,-4.62% (inactive),
Cc1c(P(=S)(c2ccccc2)c2ccccc2)c2ccccc2n1CCc1ccccc1,7.91% (inactive),
C=C1C(=O)O[C@@H]2C(OC(=O)/C(C)=C\C)/C(C)=C\C(=O)/C=C(\C)C[C@H](O)[C@@H]12 (stereo not given in full),-8.08% (inactive),
COc1cccc(C2c3c(ncn(-c4ccc(C)cc4)c3=N)Oc3ccc4ccccc4c32)c1 (stereo not given),-1.83% (inactive),
CCC(CC)C(=O)OC12C(OC(=O)C(C)C)C(C)C3(O)C(C=C(CO)CC4(O)C(=O)C(C)=CC43)C1C2(C)C (stereo not given),-4.31% [at 28 µM] (inactive),
COc1cc(F)c(S(=O)(=O)N2CCCN(S(=O)(=O)c3ccc(NC(C)=O)cc3)CC2)c(F)c1,12.9% (inactive),
CC1(C)CCC(C)(C)c2cc([S+](=O)([O-])N3CCN([S+](=O)([O-])c4c(F)cccc4F)CC3)ccc21,13.4% (inactive),
Cc1ccc(C)n1-c1cccc(-c2nn[nH]n2)c1,-12.2% (inactive),
Cc1ccc(NC(=O)c2ccc3c(c2)CCC(=O)N3)cc1C,-28.9% (inactive),
C=C1C[C@]23C[C@H]1CC[C@H]2C1=C[C@H]2OC(=O)[C@@](C)([C@H]1[C@@H]3C(=O)O)[C@H]2O,-3.51% (inactive),
O=C(CCCCSc1nnc(-c2cccc3ccccc23)o1)Oc1ccc(F)cc1,1.97% (inactive),
Cc1cc(NS(=O)(=O)c2ccc(NC(=O)Cc3ccc(Cl)c(Cl)c3)cc2)on1,-9.49% (inactive),

SMILES,"activity change, negative = inhibition",Potency
FC(F)(F)c1ccccc1-c1nc(NCc2ccc(C3CCCCC3)cc2)c2ccccc2n1,3.57% (inactive),
N#Cc1ccccc1CCc1nc2ncc(Br)cc2[nH]1,-5.45% (inactive),
COC(=O)c1ccc(O)c2ncc(-c3ccc(C(=O)NCCCN(C)C)cc3)cc12,14.1% (inactive),
CC(C)Nc1nc(C#N)nc(Nc2ccccc2)n1,-14% (inactive),
CC(C)(C)OC(=O)N1CCN(c2ccc(NCc3ncc(-c4ccc(C#N)cc4)s3)cc2)CC1,,4.47 µM (active)
CCN(CC)CCn1c(-c2ccccc2)nc2c(NCCOC)nc(C)nc21,12.5% (inactive),
CC(C)(C)OC(=O)Cc1nnc(-c2nc3ccccc3[nH]2)s1,19.6% (inactive),
CCOc1cccc(-c2cc(-c3n[nH]c(=O)n3CC)c3ccccc3n2)c1,-0.578% (inactive),
O=C(NC1CCCc2c1cnn2-c1ccc(F)cc1F)C1CCCCN1 (stereo not given),-5.05% (inactive),
CC(C)CN1CC2=C(C1=O)C(c1ccccc1Cl)N=C(Nc1nc3ccccc3o1)N2 (stereo not given),-23.2% (inactive),
Cc1ccc(S(=O)(=O)Nc2cc(F)c(F)cc2C(=O)Nc2nc(-c3ccccc3)cs2)cc1,13% (inactive),
O=S(=O)(c1c(F)cccc1F)C1CCN(S(=O)(=O)c2ccc3c(c2)OCCO3)CC1,7.5% (inactive),
CN(Cc1ccco1)c1ncnc2ccc(-c3ccccc3Cl)cc12,8.68% (inactive),
Oc1ccc(/C=C/c2c(F)cccc2F)c2cccnc12,9.08% (inactive),
Fc1ccc(-c2ccc(CNc3nc(-c4ccccc4C(F)(F)F)nc4ccccc34)cc2)cc1C(F)(F)F,0.604% (inactive),
O=C(NC1CCCc2c1cnn2-c1ccc(F)cc1F)c1cnon1 (stereo not given),-3.34% (inactive),
O=S(=O)(NCC1CC1)c1ccc(Nc2nccc(N3CCCc4cc(O)ccc43)n2)cc1,-17.7% (inactive),
COc1cnc(-c2ccccc2C(C)C)nc1NCc1ccc(-c2cccnc2)cc1,24% (inactive),
Cc1ccnc(NC(=S)N2CCC(Nc3cccc(C(F)(F)F)c3)CC2)c1,6.01% (inactive),
Cc1ccc(-c2ccc(=O)n(CC(=O)N(C)C(C)C(C)C)n2)cc1 (stereo not given),16% (inactive),

# Target: Retinaldehyde dehydrogenase 3 (Homo sapiens) (UniProt P47895)
# Assay: qHTS for Inhibitors of the Aldehyde Dehydrogenase Family (ALDH1A3) Primary screen (AID 2061315);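 note: plate controls were DMSO vehicle for no effect and reference inhibitor for full effect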
# Conditions: ALDH inhibition qHTS; series mostly up to 56 µM; activity change, negative = inhibition: at the top concentration
row,SMILES,"activity change, negative = inhibition"
1,NC(=O)C1CCN(c2nc(-c3cccnc3)cs2)CC1,-10.7% (inactive)
2,O=S(=O)(Nc1nc(CN2CCOCC2)nc2sc3c(c12)CCCC3)c1ccc2ccccc2c1,22% (inactive)
3,O=C(OCC#CCSc1nnc(-c2cccc3ccccc23)o1)c1cnc[nH]1,16.9% (inactive)
4,C=C1C(=O)O[C@@H]2/C=C(\C)CC/C=C(/C=O)[C@H](OC)[C@@H](OC(=O)C(C)C)[C@@H]12,3.8% (inactive)
5,O=S1(=O)N=C(Oc2cccc(C(F)(F)F)c2)c2ccccc21,-4.77% (inactive)
6,CNC(=O)C1=C(C)NC(Nc2nc3ccccc3o2)=NC1c1nn(C)cc1Cl (stereo not given),11% (inactive)
7,COc1ccc(-c2nc3ccccc3n2Cc2ccccc2)cc1COc1ccc(NC(C)=O)cc1,3.97% (inactive)
8,O=C(c1ccccc1O)N(Cc1cccs1)Cc1cccs1,4.78% (inactive)
9,Cc1cc(N[S+](=O)([O-])c2ccc(NC(=O)Cc3ccccc3Cl)cc2)no1,0.191% (inactive)
10,Cc1c(P(=S)(c2ccccc2)c2ccccc2)c2ccccc2n1CCc1ccccc1,-20.3% (inactive)
11,C=C1C(=O)O[C@@H]2C(OC(=O)/C(C)=C\C)/C(C)=C\C(=O)/C=C(\C)C[C@H](O)[C@@H]12 (stereo not given in full),6.89% (inactive)
12,COc1cccc(C2c3c(ncn(-c4ccc(C)cc4)c3=N)Oc3ccc4ccccc4c32)c1 (stereo not given),-5.97% (inactive)
13,CCC(CC)C(=O)OC12C(OC(=O)C(C)C)C(C)C3(O)C(C=C(CO)CC4(O)C(=O)C(C)=CC43)C1C2(C)C (stereo not given),13.9% [at 28 µM] (inactive)
14,COc1cc(F)c(S(=O)(=O)N2CCCN(S(=O)(=O)c3ccc(NC(C)=O)cc3)CC2)c(F)c1,-4.69% (inactive)
15,CC1(C)CCC(C)(C)c2cc([S+](=O)([O-])N3CCN([S+](=O)([O-])c4c(F)cccc4F)CC3)ccc21,-2.67% (inactive)
16,Cc1ccc(C)n1-c1cccc(-c2nn[nH]n2)c1,13.7% (inactive)
17,Cc1ccc(NC(=O)c2ccc3c(c2)CCC(=O)N3)cc1C,3.68% (inactive)
18,C=C1C[C@]23C[C@H]1CC[C@H]2C1=C[C@H]2OC(=O)[C@@](C)([C@H]1[C@@H]3C(=O)O)[C@H]2O,14.5% (inactive)
19,O=C(CCCCSc1nnc(-c2cccc3ccccc23)o1)Oc1ccc(F)cc1,15.6% (inactive)
20,Cc1cc(NS(=O)(=O)c2ccc(NC(=O)Cc3ccc(Cl)c(Cl)c3)cc2)on1,6.58% (inactive)

row,SMILES,"activity change, negative = inhibition"
1,FC(F)(F)c1ccccc1-c1nc(NCc2ccc(C3CCCCC3)cc2)c2ccccc2n1,2.47% (inactive)
2,N#Cc1ccccc1CCc1nc2ncc(Br)cc2[nH]1,-1.32% (inactive)
3,COC(=O)c1ccc(O)c2ncc(-c3ccc(C(=O)NCCCN(C)C)cc3)cc12,-21.1% (inactive)
4,CC(C)Nc1nc(C#N)nc(Nc2ccccc2)n1,3.4% (inactive)
5,CC(C)(C)OC(=O)N1CCN(c2ccc(NCc3ncc(-c4ccc(C#N)cc4)s3)cc2)CC1,-1.88% (inactive)
6,CCN(CC)CCn1c(-c2ccccc2)nc2c(NCCOC)nc(C)nc21,0.174% (inactive)
7,CC(C)(C)OC(=O)Cc1nnc(-c2nc3ccccc3[nH]2)s1,5.94% (inactive)
8,CCOc1cccc(-c2cc(-c3n[nH]c(=O)n3CC)c3ccccc3n2)c1,-5.42% (inactive)
9,O=C(NC1CCCc2c1cnn2-c1ccc(F)cc1F)C1CCCCN1 (stereo not given),-10.8% (inactive)
10,CC(C)CN1CC2=C(C1=O)C(c1ccccc1Cl)N=C(Nc1nc3ccccc3o1)N2 (stereo not given),24.8% (inactive)
11,Cc1ccc(S(=O)(=O)Nc2cc(F)c(F)cc2C(=O)Nc2nc(-c3ccccc3)cs2)cc1,-6.06% (inactive)
12,O=S(=O)(c1c(F)cccc1F)C1CCN(S(=O)(=O)c2ccc3c(c2)OCCO3)CC1,4.77% (inactive)
13,CN(Cc1ccco1)c1ncnc2ccc(-c3ccccc3Cl)cc12,-9.39% (inactive)
14,Oc1ccc(/C=C/c2c(F)cccc2F)c2cccnc12,22.6% (inactive)
15,Fc1ccc(-c2ccc(CNc3nc(-c4ccccc4C(F)(F)F)nc4ccccc34)cc2)cc1C(F)(F)F,0.489% (inactive)
16,O=C(NC1CCCc2c1cnn2-c1ccc(F)cc1F)c1cnon1 (stereo not given),0.594% (inactive)
17,O=S(=O)(NCC1CC1)c1ccc(Nc2nccc(N3CCCc4cc(O)ccc43)n2)cc1,3.61% (inactive)
18,COc1cnc(-c2ccccc2C(C)C)nc1NCc1ccc(-c2cccnc2)cc1,-9.03% (inactive)
19,Cc1ccnc(NC(=S)N2CCC(Nc3cccc(C(F)(F)F)c3)CC2)c1,6.71% (inactive)
20,Cc1ccc(-c2ccc(=O)n(CC(=O)N(C)C(C)C(C)C)n2)cc1 (stereo not given),21.8% (inactive)
